Glioma ERSR ind = inducers of ER stress response in human glioma cells; U87-MG GRP78 promoter luciferase reporter, 16 h; Potency, µM, without a hit: at the top dose activation, usual class: activators; hit rate 0.02% among 420,000; active = well fitted activation curve with a large enough effect; note: potency is the fitted concentration of half-maximal effect; series mostly up to about 76 µM; % of control where 0% means no effect; nearly all actives have a fitted effect of over 35% in size
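Stably transfected U87-MG human glioma cells carrying a GRP78-based luminescent sensor were seeded at 1000 cells/well, pin-dosed with compounds and incubated 16 h. Luciferase reagent was then added, and end-point luminescence was read after 10 min at room temperature.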
TRHR ag = TRH receptor (human) agonism; TRHR cells, calcium flux fluo-8, FDSS agonist mode; activation, % at 2 µM; hit rate 0.18% among 360,000; AID 493084; P34981; note: 0% is about no effect
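Agonist-mode FDSS calcium read (Ex 480/Em 530, 1 s cycles) in 1536-well TRHR cells with fluo-8 dye, after 10-cycle baseline and 23 nL compound addition; TRH at EC20 (10 nM final) added afterwards for the enhancer phase.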
D1 ag = agonists of human D1 dopamine receptor. P21728. HEK293 T-REx D1 cells, calcium flux, agonist mode. activation, % at 2 µM. hit rate 1% among 360,000. AID 504660; note: 0% is about no effect
Target sequence (P21728 whole entry, looked up): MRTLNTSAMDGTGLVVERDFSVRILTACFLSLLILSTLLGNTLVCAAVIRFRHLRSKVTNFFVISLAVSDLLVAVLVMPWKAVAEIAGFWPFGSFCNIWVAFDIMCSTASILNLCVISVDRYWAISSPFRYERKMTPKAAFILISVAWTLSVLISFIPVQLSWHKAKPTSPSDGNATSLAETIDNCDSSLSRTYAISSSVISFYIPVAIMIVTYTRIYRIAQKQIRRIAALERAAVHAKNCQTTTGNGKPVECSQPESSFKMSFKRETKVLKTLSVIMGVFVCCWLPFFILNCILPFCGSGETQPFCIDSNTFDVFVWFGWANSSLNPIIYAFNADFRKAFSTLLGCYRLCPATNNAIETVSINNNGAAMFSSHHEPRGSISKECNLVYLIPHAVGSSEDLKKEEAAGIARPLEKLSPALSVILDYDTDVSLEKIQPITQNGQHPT
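Agonism was scored from calcium flux recorded over 180 s (1 read/s) after pintool compound addition, following a 10-cycle baseline. Cells were inducible force-coupled HEK293 TREx D1, plated overnight at 30 C and loaded with no-wash calcium dye.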
TRHR PAM = allosterically enhances the human TRH receptor; P34981; TRHR cells, fluo-8 calcium fluorescence, EC20 TRH enhancement; enhancement, % at 2 µM; hit rate 0.66% among 360,000; AID 493056; in the data active = enhancement above about 30%; note: 0% is about no effect
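TRHR-expressing cells loaded with fluo-8 calcium dye were read kinetically (ex 480/em 530) during compound addition, then stimulated with an EC20 of TRH (10 nM final). Enhancement of the Gq-mediated intracellular calcium response was scored.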
D1 PAM = human D1 dopamine receptor positive modulation; P21728; hit rate 0.036% among 360,000; potentiation, % at 10 µM; HEK293 TREx D1 cells, calcium flux, dopamine EC20 potentiation; AID 504651; in the data active = potentiation above about 30%; note: 0% is about no effect
D1 antagonist = antagonists of human D1 dopamine receptor; activity change, negative = inhibition, % at 10 µM; HEK293 TREx D1 cells, calcium flux, dopamine EC80; hits give low values; P21728; hit rate 3.2% among 360,000; AID 504652; in the data active = activity change below about -30%; note: % is set by controls: 0 for no effect and ±100 for the full control effect
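Cells carrying a force-coupled, tetracycline-inducible human D1 receptor report calcium flux. Each well gets a 10 s baseline, compound with 180 s monitoring, then an EC80 dopamine stimulus with a second 180 s kinetic read.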
Numbers without * were called inactive; ? = inconclusive; nt = no result shown; ! = a repeat was not active. Most compounds without a hit are left out; they make up all but 4% or so of the library. Cut-off read from the data, not from the text of the source, unless noted: active = activation above about 30%; inactive = the rest.

SMILES	Glioma ERSR ind	TRHR ag	D1 ag	TRHR PAM	D1 PAM	D1 antagonist
CCc1ccc(C(=O)c2cn(CC(=O)Nc3cc(OC)ccc3OC)c3nc(C)ccc3c2=O)cc1	-4.1%	-0.4	6.5	3.6	-2.2	-49.0*
Cn1c(=O)oc2cc(S(=O)(=O)N3CCCC(C(=O)NCCc4ccccc4)C3)ccc21 (configuration not stated)	-2.3%	-1.0	0.3	-2.0	-2.9	-3.7
O=C(CSc1cccc[n+]1[O-])N1CCCCCC1	-3.4%	0.8	2.5	0.2	0.8	-33.9*
O=C1[C@@H]2C(c3ccc(F)cc3)=NO[C@@H]2C(=O)N1Cc1ccccc1	-0.7%	0.0	1.0	-3.8	-7.1	-0.4
CCOC(=O)C1=C[C@@H](C(C)(C)C)N(S(=O)(=O)c2ccc(OC)cc2)[C@H]1c1ccccc1	-6.2%	nt	nt	nt	nt	nt
CCOC(=O)c1c(NC(=O)COc2ccccc2F)sc2c1CC(C)(C)NC2(C)C	-2.9%	1.2	3.4	6.4	35.6*	12.4
Cc1ccc(-n2ncc3c(Nc4cccc(C)c4)ncnc32)cc1	2.1%	1.7	4.5	11.4	-9.0	-33.2*
CCOc1ccc(S(=O)(=O)Nc2nc3ccccc3nc2-n2ccc(=NC(=O)c3ccccc3C)cc2)cc1	-4.5%	10.8	61.5*	-5.3	-8.8	-18.5
COc1cccc2cc(C(=O)N3CCN(c4ccccn4)CC3)c(=O)oc12	-3.3%	0.1	8.7	1.7	3.0	-36.7*
CC(C)N(C)CCOC(=O)c1ccc2c(c1)OCCO2	0.6%	0.4	0.4	-2.9	-4.4	6.6
Cc1cccc(Cn2c(=O)n3nc(-c4ccccc4)nc3c3ccccc32)c1	-0.2%	0.5	2.3	-1.1	0.9	10.6
COC(=O)NCC(C)OC(=O)Nc1ccc(Cl)cc1 (configuration not stated)	4.6%	-0.4	0.9	-1.6	0.6	2.0
COc1ccc(/C=C/C(=O)NC(=S)NNC(=O)[C@H]2C[C@@H]2c2ccccc2)cc1OC	-4.6%	-0.2	3.1	-2.0	-6.6	-2.7
CCOc1ccc(OCC(=O)Nc2ccc(S(N)(=O)=O)cc2)cc1	-4.1%	-0.9	2.2	0.8	-5.3	-33.8*
COc1ccc(CCNC(=O)C2(C)CCC(=O)N2Cc2ccc3c(c2)OCO3)cc1OC (configuration not stated)	-5.4%	0.0	1.7	-5.5	0.2	-1.3
Cc1nccc(-c2ccc(-n3cnc4ccccc43)cc2)n1	2.8%	-0.5	1.7	2.4	-2.4	-10.3
Cn1cnnc1Sc1ccc(C(=O)OCC(=O)NCC(F)(F)F)cc1[N+](=O)[O-]	-1.4%	0.3	-0.2	1.7	-2.9	-8.4
C=CCNC(=O)c1onc(CSc2ccccc2F)c1C(=O)O	-4.0%	-0.2	26.9	5.7	1.3	20.9
O=C1NC2=C(C(=O)CCC2)C(c2ccc3ncccc3c2)N1 (configuration not stated)	-1.5%	0.2	3.0	3.0	0.4	-39.6*
CCN1C(=O)/C(=C2/C=CC=CN2C)SC1=S	-2.6%	1.3	1.9	-2.7	-1.1	-32.8*
O=C1C2C3C=CC(C3)C2C(=O)N1CCCCCCN1C(=O)C2C3C=CC(C3)C2C1=O (configuration not stated)	-3.8%	-0.3	2.2	32.0*	-0.2	1.6
CC1CN(C(=O)CSc2nnc(C3CCCCC3)n2N)CC(C)O1 (configuration not stated)	-3.6%	nt	nt	nt	nt	nt
Cc1cc(OCC(=O)NC(C)C)cc(C)c1Br	-2.4%	-0.3	2.6	-6.7	-1.7	-8.6
CC(=O)c1ccc(Nc2nc(N3CCOCC3)nc(N3CCOCC3)n2)cc1	3.1%	0.2	0.4	39.6*	4.8	11.6
O=C(Cc1cccc([N+](=O)[O-])c1)Nc1ccccc1	2.6%	nt	nt	nt	nt	nt
SMILES	Glioma ERSR ind	TRHR ag	D1 ag	TRHR PAM	D1 PAM	D1 antagonist
COc1ccccc1N1CCN(CCCNC(=O)c2nnc(Cc3ccc(F)cc3Cl)o2)CC1	-3.2%	-0.3	5.1	-3.3	-5.3	-39.5*
Cc1cnc(C(=O)Nc2ccc(C(C)C)cc2)cn1	-2.2%	-0.4	-0.5	-9.9	-10.1	-31.3*
CCNc1nc(Oc2ccc(=O)[nH]n2)nc(SC)n1	-3.2%	0.2	1.5	31.6*	4.7	2.0
COc1cccc(C(=O)N2CCN(C(=O)C3COc4ccccc4O3)CC2)c1 (configuration not stated)	1.7%	-0.3	2.9	4.0	-1.8	-32.1*
Cc1ccc(NC(=O)CSCC(=O)Nc2cc(C(F)(F)F)ccc2N2CCOCC2)cc1	-3.3%	0.0	0.8	-1.3	-2.4	-34.1*
CCOc1ccc(N(Cc2ccccc2)C(=O)c2nc(SC)ncc2Cl)cc1	-3.4%	1.0	5.1	2.5	-2.5	1.2
Cc1ccc(C(=O)Nc2ccc(Oc3cccc(C(F)(F)F)c3)nc2)cc1	-5.6%	1.3	29.9	-6.0	2.8	-30.6*
Cc1c(CNC(=O)C2CCC(=O)N(CCc3ccccc3)C2)cnn1C (configuration not stated)	-4.6%	0.1	3.6	2.9	1.9	-32.6*
O=C(CCCCl)OCc1cn(-c2ccc(Cl)cc2)nn1	-2.8%	0.5	-1.3	2.3	-3.0	13.6
O=C(NCc1ccccc1)c1onc(CSc2ccccc2)c1C(=O)NCC1CC1	-1.8%	11.4	45.7*	-8.1	-2.4	-50.7*
O=C(Nc1ccc(Cl)cc1)N1CCC(c2nc(-c3ccc(F)cc3)no2)CC1	0.6%	1.5	21.4	-12.6	-9.1	-49.9*
O=C(O)CCC(=O)N1CCN(c2nc3ccccc3s2)CC1	-2.8%	0.0	-0.2	-1.2	1.8	-69.0*
CCCCn1c(O)c(/C=C/C=C/C=Nc2ccccc2)sc1=S	?	0.8	1.9	-1.5	-3.7	-31.0*
Cc1ccc(CSc2nnc(SCC(=O)N/N=C/c3c(C)nn(-c4ccccc4)c3C)s2)cc1	-0.3%	0.2	1.0	1.9	-0.7	-37.6*
COc1ccc(C[C@H]2CN3C(=NC[C@@H]3C(C)C)N2CCNC(=O)c2ccc(C)c(Br)c2)cc1	-4.2%	0.0	30.4*	7.4	-3.0	0.3
CCOC(=O)C1=C(c2ccccc2)N=c2s/c(=C\c3ccc(O)cc3)c(=O)n2C1c1cccs1 (configuration not stated)	3.7%	22.8	31.4*	1.6	1.8	4.7
COc1ccc(CN(C)C(=O)c2cccc(S(=O)(=O)NCc3ccccc3)c2)cc1F	-0.6%	nt	nt	nt	nt	nt
CN1C(=O)CSC1=Nc1ccc(Br)cc1	-0.6%	0.1	-3.8	0.5	-5.1	-7.0
Cc1ccc2nc(COc3ccccc3NC(=O)c3ccccc3C)cc(=O)n2c1	-0.1%	0.1	-1.0	2.2	4.5	-10.3
CCn1cc(/C=C(\NC(=O)c2ccccc2F)C(=O)N2CCOCC2)c2ccccc21	-3.3%	-0.1	-0.4	-3.6	-6.5	-34.2*
CCCCCc1ccc(-c2cn(Cc3ccc([N+](=O)[O-])cc3)nn2)cc1	-3.2%	1.6	9.4	-5.6	-8.2	-8.5
O=C(NNC(=O)c1cc(-c2ccncc2)nc2ccccc12)c1cccc(Cl)c1	0.1%	0.2	3.1	3.7	-3.7	-40.7*

Assay outcomes as filed in PubChem BioAssay.
